From PubChem BioAssay AID1508608 (The Scripps Research Institute Molecular Screening Center, 2020)
Screen size: about 2,300 compounds; about 20 (0.9%) were called active. For the sample, actives were picked, then their nearest neighbours and some compounds at random. Values without a mark were called inactive.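 How the source made its calls: active means mean activation across replicates above 26.72%, the hit cutoff set for this confirmation screen; inactive means the rest.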

Molecular target: G-protein coupled receptor 151 (Homo sapiens) (UniProt Q8TDV0)
Assay: GPR151 agonism via beta-arrestin recruitment – cell-based, PathHunter beta-arrestin, luminescence, set 2, confirmation (AID 1508608);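 further: 0% = plate median of compound wells and 100% = EA reagent high control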
Conditions: GPR151 PathHunter beta-arrestin cells, 90 min, at 11.2 µM, stronger effect = higher value, 100% = signal from added EA reagent

Sequence of G-protein coupled receptor 151 (Homo sapiens) (Q8TDV0 whole entry, looked up): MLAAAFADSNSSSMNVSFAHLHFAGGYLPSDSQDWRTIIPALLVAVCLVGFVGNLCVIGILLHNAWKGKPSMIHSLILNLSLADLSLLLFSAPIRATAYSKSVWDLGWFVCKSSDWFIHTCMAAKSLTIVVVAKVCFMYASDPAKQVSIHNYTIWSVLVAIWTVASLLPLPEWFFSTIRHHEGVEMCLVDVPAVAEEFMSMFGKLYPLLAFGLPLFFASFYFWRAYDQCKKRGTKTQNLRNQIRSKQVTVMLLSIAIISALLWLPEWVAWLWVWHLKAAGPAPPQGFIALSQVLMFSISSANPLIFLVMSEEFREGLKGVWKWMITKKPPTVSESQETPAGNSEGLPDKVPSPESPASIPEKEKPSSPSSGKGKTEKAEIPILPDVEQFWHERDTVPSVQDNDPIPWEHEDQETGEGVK

Row | Structure (SMILES) | activation
1 | Cc1noc(C)c1S(=O)(=O)N1CCC(C(=O)N2CCCCC2C)CC1 (configuration not stated) | -1.12%
2 | COc1cc(C2=N/C(=C\c3cccc(F)c3)C(=O)O2)cc(OC)c1OC | 0.44%
3 | CCOC(=O)C1=C(C)N=c2s/c(=C\c3cc([N+](=O)[O-])ccc3N3CCOCC3)c(=O)n2C1c1ccc(OC)c(OC)c1 (configuration not stated) | 0.23%
4 | CC(=O)Nc1ccc(NC(=O)c2sc3ccccc3c2Cl)cc1 | 1%
5 | COc1cccc(NC2c3ccccc3C(=O)N2c2cccnc2)c1 (configuration not stated) | 0.11%
6 | CCCOC1CCCN(Cc2c(C(=O)N(C)CCc3ccccc3)nc3sccn23)C1 (configuration not stated) | 6.38%
7 | N=C(N)SCc1csc2c1CCCC2 | 1.33%
8 | COc1cccc(Nc2nc(Nc3cc(C)ccc3C)nc(N3CCOCC3)n2)c1 | 8.14%
9 | Cn1nc2c(c1C(=O)NCC1CC(Cc3cccc(F)c3)=NO1)CCCC2 (configuration not stated) | -2%
10 | COc1cc(Nc2ccnc(Nc3ccc(N4CCOCC4)cc3)n2)cc(OC)c1OC | 4.44%
11 | CCc1c(C)nc2c(C(=O)NCCc3ccccc3)c[nH]n2c1=O | 1.59%
12 | CCCCc1ccc(C(=O)N/C(=C\c2ccc(C)cc2)C(=O)Nc2ccc([N+](=O)[O-])cc2)cc1 | -6.88%
13 | O=C(Nc1cc(Cl)ccc1Cl)c1ccccc1O | 26.9% (active)
14 | CCN(CC)CCNC(=O)CNC(=O)c1nn(-c2ccc(OC)cc2OC)c(=O)c2ccccc12 | -4.28%
15 | CCC1CN(CCNC(=O)c2scc3c2OCCO3)Cc2cc(OC)ccc2O1 (configuration not stated) | 6.33%
16 | COc1ccc(CCNc2ccnc(Nc3ccc(N4CCOCC4)cc3)n2)cc1 | 28.5% (active)
17 | COc1ccc(-c2cc3ccc(OC(C)C(=O)O)cc3oc2=O)cc1 (configuration not stated) | -10.8%
18 | Cc1ccc2c(c1)NC(C)(C)c1ssc(=Nc3ccc(S(=O)(=O)Nc4nccc(C)n4)cc3)c1-2 | 6.63%
19 | Cc1ccc(NC(=O)c2ccccc2F)c(Br)c1 | -2.79%

Row | Structure (SMILES) | activation
20 | Cn1c(=O)oc2cc(S(=O)(=O)N3CCCC(C(=O)N4CCOCC4)C3)ccc21 (configuration not stated) | 11.4%
21 | O=c1/c(=C\c2ccccc2Cl)sc2nc3ccccc3n12 | -1.37%
22 | COc1ccccc1-c1nnc(C2CCN(S(=O)(=O)c3cccc(C#N)c3)CC2)o1 | -0.51%
23 | O=C1CSc2ccc(C(=O)N3CCc4ccccc4C3)cc2N1 | -0.36%
24 | CNS(=O)(=O)c1cc(-c2nnc(NCc3nc4ccccc4[nH]3)c3ccccc23)ccc1C | 0.28%
25 | COc1ccc(C(=O)NC(C)c2csc(C)n2)cc1OC1CCN(C(C)=O)CC1 (configuration not stated) | 1.6%
26 | Cc1ccc(Cl)cc1Nc1cc(N2CCOCC2)c2nonc2c1[N+](=O)[O-] | 3.43%
27 | O=C(NCCc1ccccc1)c1cc(S(=O)(=O)N2CCOCC2)ccc1F | -1.01%
28 | COc1ccc(CCNC(=O)/C=C\C(=O)O)cc1OC | 1.57%
29 | CCN(c1ccccc1)c1ncnc2c1cnn2-c1ccc(Cl)cc1 | 5.9%
30 | COC(=O)C1(C(F)(F)F)N=C2C=C(C)C=CN2C(c2ccc(C)cc2)=N1 (configuration not stated) | 3.12%
31 | Clc1ccc(-n2ncc3c(NCc4ccco4)ncnc32)cc1 | 3.54%
32 | CC(C)C(NS(=O)(=O)c1cccc2nsnc12)C(=O)NC1CCCC1 (configuration not stated) | -3.04%
33 | COCCCNC(=O)c1csc2c1CCCC2 | -6.29%
34 | Cc1sc2ncn(CC(=O)Nc3ccc(Oc4ccc(Cl)cc4)cc3)c(=O)c2c1C | 2.02%
35 | CSc1ncc(Cl)c(C(=O)Nc2nc3ccc(S(C)(=O)=O)cc3s2)n1 | -3.08%
36 | CCN(CC(=O)N1CCCCC1)S(=O)(=O)c1ccc(Cl)cc1 | -5.3%
37 | FC(F)(F)c1nc(Nc2ccccc2Cl)sc1-c1ccccc1 | 4.88%
38 | O=C(O)c1c(CNCCCSC2CCCCC2)c2ccccc2n1Cc1ccccc1 | 3.46%

Row | Structure (SMILES) | activation
39 | CC(C)c1ccc(Cn2ccc3c4c(N)nc(NC5CC5)nc4ccc32)cc1 | 104% (active)
40 | COc1ccc(C2C3=C(CCCC3=O)Nc3nc(SC)nn32)c(OC)c1 (configuration not stated) | 1.74%
41 | COc1ccc(NC(=O)C(C)N(c2ccc(Oc3ccccc3)cc2)S(C)(=O)=O)cc1 (configuration not stated) | 1.83%
42 | C=C(CC(NP(=O)(OCC)OCC)(C(=O)OC)C(F)(F)F)c1ccccc1 (configuration not stated) | 1.36%
43 | CCCCOC(=O)N1CCOCCOCCN(C(=O)OCCCC)CCOCCOCC1 | -4.43%
44 | COc1ccccc1C1SC(NC(C)=O)=NN1C(C)=O (configuration not stated) | 4.02%
45 | O=c1c2sc3ccccc3c2n(CCN2CCOCC2)c(=O)n1Cc1ccccn1 | 1.89%
46 | COc1ccc(CCNC(=O)Cn2ncn3cccc3c2=O)cc1OC | 3.19%
47 | CCOC(=O)C1=C(C)N=c2s/c(=C\c3cc(C)n(-c4ccc(C(=O)OCC)cc4)c3C)c(=O)n2C1c1ccc(OC)c(OC)c1 (configuration not stated) | 1.8%
48 | O=S(=O)(c1ccc(-c2csc(=Nc3cccc(Cl)c3)n2CCCO)cc1)N1CCCCC1 | 14.5%
49 | Cc1ccc(-c2nnc(SCC(=O)NCc3ccccc3Cl)nc2-c2ccc(C)cc2)cc1 | -2.15%
50 | CCOC(=O)c1cnc2c(OC)cccc2c1NC1CCCCCC1 | 18.4%
51 | CC1=C(C(=O)NCCN2Cc3ccccc3OC(c3ccccc3F)C2)OCCO1 (configuration not stated) | 2.76%
52 | O=C(CSc1nnc(Cc2cc(=O)[nH]c(=O)[nH]2)n1-c1ccccc1)NC1CCCC1 | 2.56%
53 | CCN(CC)S(=O)(=O)c1ccc(C(=O)Nc2nc3ccc([N+](=O)[O-])cc3s2)cc1 | 2.56%
54 | COC(=O)Cn1c(CN2CCOCC2)nc2c1c(=O)n(C)c(=O)n2C | -2.55%
55 | S=c1[nH]nc(OCc2ccc(Cl)cc2Cl)n1-c1ccccc1 | -1.15%
56 | Cc1cccc(N(CCCN2C(=O)c3cccc4cccc(c34)C2=O)C(=O)c2cccs2)c1 | 2.61%
57 | COc1ccc(CC2(C)OC(c3ccc(C)c([N+](=O)[O-])c3)=NN2C(C)=O)cc1 (configuration not stated) | -3.14%
